# Measurements: article PMC5540273 (PLoS ONE, 2017)
# Read-outs that look alike come from different tables or passages of the source.
# Experiments:
# [1] = tested on: FLT3-autoinhibited; conditions: concentration: 1 μM, replicates: in singlicate; n = 1
# [2] = tested on: FLT3; conditions: concentration: 1 μM, replicates: in singlicate; n = 1
# [3] = tested on: FLT4; conditions: concentration: 1 μM, replicates: in singlicate; n = 1
# [4] = tested on: FRK; conditions: concentration: 1 μM, replicates: in singlicate; n = 1
# [5] = tested on: FYN; conditions: concentration: 1 μM, replicates: in singlicate; n = 1
# [6] = tested on: GAK; conditions: concentration: 1 μM, replicates: in singlicate; n = 1
# [7] = tested on: T1, GCN2(Kin.Dom.2,S808G); conditions: concentration: 1 μM, replicates: in singlicate; n = 1
# T1 construct: gene EIF2AK4
# [8] = tested on: GRK1; conditions: concentration: 1 μM, replicates: in singlicate; n = 1
# [9] = tested on: T2, GRK2; conditions: concentration: 1 μM, replicates: in singlicate; n = 1
# T2 construct: gene ADRBK1
# [10] = tested on: T3, GRK3; conditions: concentration: 1 μM, replicates: in singlicate; n = 1
# T3 construct: gene ADRBK2
# [11] = tested on: GRK4; conditions: concentration: 1 μM, replicates: in singlicate; n = 1
# [12] = tested on: GRK7; conditions: concentration: 1 μM, replicates: in singlicate; n = 1
# [13] = tested on: GSK3A; conditions: concentration: 1 μM, replicates: in singlicate; n = 1
# [14] = tested on: GSK3B; conditions: n = 1
# [15] = tested on: T4, HASPIN; conditions: concentration: 1 μM, replicates: in singlicate; n = 1
# T4 construct: gene GSG2
# [16] = tested on: HCK; conditions: concentration: 1 μM, replicates: in singlicate; n = 1
# [17] = tested on: HIPK1; conditions: concentration: 1 μM, replicates: in singlicate; n = 1
# [18] = tested on: HIPK2; conditions: concentration: 1 μM, replicates: in singlicate; n = 1
# [19] = tested on: HIPK3; conditions: concentration: 1 μM, replicates: in singlicate; n = 1
# [20] = tested on: HIPK4; conditions: concentration: 1 μM, replicates: in singlicate; n = 1
# [21] = concentration: 1 μM, replicates: in singlicate
# 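Further: KINOMEscan kinase panel screen.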
smiles,measurement,setting,value
O=c1cc(N2CCOCC2)nc2n(Cc3cccc4ccccc34)ccn12 [GSK2333389],%Inh,[1],3%
same,%Inh,[2],10%
same,%Inh,[3],8%
same,%Inh,[4],0%
same,%Inh,[5],0%
same,%Inh,[6],1%
same,%Inh,[7],1%
same,%Inh,[8],13%
same,%Inh,[9],0%
same,%Inh,[10],0%
same,%Inh,[11],0%
same,%Inh,[12],0%
same,%Inh,[13],9%
same,%Inh,[14]; [21],10%
same,%Inh,[15],0%
same,%Inh,[16],0%
same,%Inh,[17],0%
same,%Inh,[18],0%
same,%Inh,[19],21%
same,%Inh,[20],5%
O=c1cc(N2CCOCC2)nc2n(Cc3cccc(Cl)c3Cl)c(C3CC3)nn12 [GSK2358994],%Inh,[1],0%
same,%Inh,[2],10%
same,%Inh,[3],10%
same,%Inh,[4],0%
same,%Inh,[5],6%
same,%Inh,[6],11%
same,%Inh,[7],0%
same,%Inh,[8],0%
same,%Inh,[9],0%
same,%Inh,[10],0%
same,%Inh,[11],0%
same,%Inh,[12],0%
same,%Inh,[13],4%
same,%Inh,[14]; [21],0%
same,%Inh,[15],0%
same,%Inh,[16],0%
same,%Inh,[17],16%
same,%Inh,[18],0%
same,%Inh,[19],16%
same,%Inh,[20],0%
Cc1nnc(-c2ccc(C)c(-c3ccc(C(=O)Nc4ccc(NS(C)(=O)=O)cc4)cc3)c2)o1 [GW702865],%Inh,[1],0%
same,%Inh,[2],0%
same,%Inh,[3],8%
same,%Inh,[4],0%
same,%Inh,[5],17%
same,%Inh,[6],0%
same,%Inh,[7],10%
same,%Inh,[8],0%
same,%Inh,[9],0%
same,%Inh,[10],0%
same,%Inh,[11],0%
same,%Inh,[12],0%
same,%Inh,[13],5%
same,%Inh,[14]; [21],0%
same,%Inh,[15],46%
same,%Inh,[16],0%
same,%Inh,[17],0%
same,%Inh,[18],0%
same,%Inh,[19],12%
same,%Inh,[20],0%
O=C(NOCC1CC1)c1ccc(F)c(F)c1Nc1ccc(I)cc1Cl,%Inh,[1],0%
same,%Inh,[2],0%
same,%Inh,[3],1%
same,%Inh,[4],0%
same,%Inh,[5],0%
same,%Inh,[6],0%
same,%Inh,[7],0%
same,%Inh,[8],0%
same,%Inh,[9],0%
same,%Inh,[10],0%
same,%Inh,[11],0%
same,%Inh,[12],0%
same,%Inh,[13],0%
same,%Inh,[14]; [21],0%
same,%Inh,[15],30%
same,%Inh,[16],0%
same,%Inh,[17],0%
same,%Inh,[18],0%
same,%Inh,[19],0%
same,%Inh,[20],0%
Cl.Oc1cccc(Nc2ccnc3cc(-c4ccncc4)ccc23)c1 [GW494601],%Inh,[1],3%
same,%Inh,[2],28%
same,%Inh,[3],97.4%
same,%Inh,[4],97.6%
same,%Inh,[5],95.7%
same,%Inh,[6],76%
same,%Inh,[7],0%
same,%Inh,[8],0%
same,%Inh,[9],0%
same,%Inh,[10],36%
same,%Inh,[11],0%
same,%Inh,[12],0%
same,%Inh,[13],23%
same,%Inh,[14]; [21],0%
same,%Inh,[15],55%
same,%Inh,[16],97.7%
same,%Inh,[17],0%
same,%Inh,[18],0%
same,%Inh,[19],0%
same,%Inh,[20],0%
NS(=O)(=O)c1cccc(-c2ccc3ncc(N4CCOCC4)nc3c2)c1 [GSK1535721],%Inh,[1],12%
same,%Inh,[2],0%
same,%Inh,[3],12%
same,%Inh,[4],11%
same,%Inh,[5],16%
same,%Inh,[6],15%
same,%Inh,[7],0%
same,%Inh,[8],3%
same,%Inh,[9],0%
same,%Inh,[10],30%
same,%Inh,[11],0%
same,%Inh,[12],0%
same,%Inh,[13],19%
same,%Inh,[14]; [21],0%
same,%Inh,[15],36%
same,%Inh,[16],0%
same,%Inh,[17],10%
same,%Inh,[18],0%
same,%Inh,[19],1%
same,%Inh,[20],0%
Cc1cccc(Cn2ccn3c(=O)cc(N4CCOCC4)nc23)c1 [GSK2297542],%Inh,[1],2%
same,%Inh,[2],11%
same,%Inh,[3],0%
same,%Inh,[4],7%
same,%Inh,[5],21%
same,%Inh,[6],20%
same,%Inh,[7],6%
same,%Inh,[8],0%
same,%Inh,[9],0%
same,%Inh,[10],16%
same,%Inh,[11],0%
same,%Inh,[12],0%
same,%Inh,[13],10%
same,%Inh,[14]; [21],3%
same,%Inh,[15],0%
same,%Inh,[16],0%
same,%Inh,[17],28%
same,%Inh,[18],0%
same,%Inh,[19],30%
same,%Inh,[20],15%
O=C(Nc1n[nH]c2cc(-c3cccc(F)c3)ccc12)C1CC1 [SB-735464],%Inh,[1],0%
same,%Inh,[2],21%
same,%Inh,[3],0%
same,%Inh,[4],6%
same,%Inh,[5],0%
same,%Inh,[6],9%
same,%Inh,[7],0%
same,%Inh,[8],14%
same,%Inh,[9],0%
same,%Inh,[10],12%
same,%Inh,[11],38%
same,%Inh,[12],6%
same,%Inh,[13],43%
same,%Inh,[14]; 1 µM,22%
same,%Inh,[15],30%
same,%Inh,[16],0%
same,%Inh,[17],7%
same,%Inh,[18],22%
same,%Inh,[19],31%
same,%Inh,[20],9%
Cc1ccc(C(=O)NCC(N)=O)cc1-n1c(C)cc(OCc2ccc(F)cc2F)c(Br)c1=O,%Inh,[1],0%
same,%Inh,[2],13%
same,%Inh,[3],0%
same,%Inh,[4],25%
same,%Inh,[5],20%
same,%Inh,[6],6%
same,%Inh,[7],0%
same,%Inh,[8],20%
same,%Inh,[9],0%
same,%Inh,[10],0%
same,%Inh,[11],0%
same,%Inh,[12],0%
same,%Inh,[13],58%
same,%Inh,[14]; [21],0%
same,%Inh,[15],0%
same,%Inh,[16],21%
same,%Inh,[17],46%
same,%Inh,[18],0%
same,%Inh,[19],0%
same,%Inh,[20],0%
COC(=O)Nc1nc2cc(Oc3ccc(NC(=O)Nc4cc(F)ccc4F)cc3)ccc2[nH]1.Cl [GW701424],%Inh,[1],14%
same,%Inh,[2],99.2%
same,%Inh,[3],85%
same,%Inh,[4],20%
same,%Inh,[5],0%
same,%Inh,[6],0%
same,%Inh,[7],0%
same,%Inh,[8],11%
same,%Inh,[9],0%
same,%Inh,[10],50%
same,%Inh,[11],0%
same,%Inh,[12],0%
same,%Inh,[13],3%
same,%Inh,[14]; [21],11%
same,%Inh,[15],0%
same,%Inh,[16],6%
same,%Inh,[17],0%
same,%Inh,[18],0%
same,%Inh,[19],5%
same,%Inh,[20],29%
